Compound activity deposited in PubChem BioAssay by National Center for Advancing Translational Sciences (NCATS).
Hits are enriched below; roughly 4.6% of the tested compounds scored in any of these assays.
D1 antagonist: Antagonist of Human D 1 Dopamine Receptor: qHTS; activity change, negative = inhibition, % at 10 µM; HEK293 TREx D1 cells, calcium flux, dopamine EC80; stronger effect = lower value; AID 504652, 2011; hit rate 3.2% among 360,000; in the data active = activity change below about -30%; also: % is scaled to controls: 0 for no effect and ±100 for the full control effect
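Cells carrying a force-coupled, tetracycline-inducible human D1 receptor report calcium flux. Each well gets a 10 s baseline, compound with 180 s monitoring, then an EC80 dopamine stimulus with a second 180 s kinetic read.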
D1 potentiator: Potentiators of Human D1 Dopamine Receptor: qHTS. HEK293 TREx D1 cells, calcium flux, dopamine EC20 potentiation. D(1A) dopamine receptor (Homo sapiens), P21728. AID 504651, 2011. hit rate 0.036% among 360,000. potentiation, % at 10 µM; in the data active = potentiation above about 30%; also: 0% is about no effect
TRHR agonist: qHTS for Small Molecule Agonists and Allosteric Enhancers of Human TRH Receptor: Primary Screen for Agonists; Thyrotropin-releasing hormone receptor (Homo sapiens), P34981; TRHR cells, calcium flux fluo-8, FDSS agonist mode; activation, % at 2 µM; hit rate 0.18% among 360,000; AID 493084, 2011; also: 0% is about no effect
Target sequence (P34981 whole entry, looked up): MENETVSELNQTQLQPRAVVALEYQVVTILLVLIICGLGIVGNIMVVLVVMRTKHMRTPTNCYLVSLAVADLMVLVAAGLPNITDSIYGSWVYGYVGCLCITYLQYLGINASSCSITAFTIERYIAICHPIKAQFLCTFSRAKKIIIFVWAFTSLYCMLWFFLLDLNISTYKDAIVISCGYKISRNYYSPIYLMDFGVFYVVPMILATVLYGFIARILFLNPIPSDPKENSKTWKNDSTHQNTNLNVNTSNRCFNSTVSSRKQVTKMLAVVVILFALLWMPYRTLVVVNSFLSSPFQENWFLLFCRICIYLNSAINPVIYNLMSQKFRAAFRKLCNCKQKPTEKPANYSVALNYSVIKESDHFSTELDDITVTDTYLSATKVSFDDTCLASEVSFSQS
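Fluo-8-loaded TRHR cells; 10 s baseline, compound added, kinetic Ca2+ fluorescence read 1/s, agonist mode.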
D1 agonist: Allosteric Agonists of the Human D1 Dopamine Receptor: qHTS. HEK293 T-REx D1 cells, calcium flux, agonist mode. AID 504660, 2011. activation, % at 2 µM. hit rate 1% among 360,000; also: 0% is about no effect
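Agonism was scored from calcium flux recorded over 180 s (1 read/s) after pintool compound addition, following a 10-cycle baseline. Cells were inducible force-coupled HEK293 TREx D1, plated overnight at 30 C and loaded with no-wash calcium dye.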
TRHR enhancer: qHTS for Small Molecule Agonists and Allosteric Enhancers of Human TRH Receptor: Primary Screen for Enhancers; hit rate 0.66% among 360,000; enhancement, % at 2 µM; AID 493056, 2011; Thyrotropin-releasing hormone receptor (Homo sapiens), P34981; TRHR cells, fluo-8 calcium fluorescence, EC20 TRH enhancement; in the data active = enhancement above about 30%; also: 0% is about no effect
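Enhancer read-out: after compound pinning and an initial kinetic agonist-mode read, an EC20 of TRH (10 nM final) was injected and fluo-8 calcium signal (Ex 480/Em 530) followed at 1 s/cycle for 100 cycles in TRHR-expressing cells.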
* = called active by the depositor; x = no result shown; ! = a repeat was not active. Rule as the data show it, unless noted: active = activation above about 30%; inactive = the rest.

SMILES	D1 antagonist	D1 potentiator	TRHR agonist	D1 agonist	TRHR enhancer
O=C(NCCOc1ccc(F)cc1)C1CCC(=O)N(CCc2ccccn2)C1 (stereo unspecified)	-2	-2	1	5	15
CO/N=C(/c1nonc1N)N1CCN(c2ccc([N+](=O)[O-])cc2)CC1	-5	-4	7	2	-9
O=C(C1COc2ccccc2O1)N1CCN(c2nc3ccccc3s2)CC1 (stereo unspecified)	-62*	-8	0	6	3
CC(=O)c1ccc(OCC(=O)c2cc(C)n(-c3ccc4c(c3)OCO4)c2C)cc1	-44*	-5	-1	12	-5
COc1ccc(OC)c(Nc2nc3ccccc3nc2-n2nc(C)cc2C)c1	11	-1	4	4	0
O=C(NCC(=O)N1CCN(c2ccccc2O)CC1)c1cccs1	-18	-5	0	10	-6
CCOC(=O)C1CCCN(C(=O)/C(=C/c2ccco2)NC(=O)c2ccccc2)C1 (stereo unspecified)	4	-7	3	6	2
CC(=O)c1cccc(NC(=O)CCCSc2ccccc2)c1	-39*	x	0	15	-9
O=C(Nc1nonc1-c1ccc(Cl)cc1)c1ccccc1F	-1	2	-2	1	5
Cc1c(O)ccc(/C(Cc2ccc3ccccc3n2)=N\O)c1O	-31*	-6	0	21	3
Cc1onc(-c2c(F)cccc2Cl)c1C(=O)c1ccc(F)cc1	-55*	0	0	8	-8
CN1CCc2cc(O)c(O)cc2C(c2ccccc2)C1 (stereo unspecified)	-88*	-7	1	0	-6
FC(F)(F)c1cccc(NC(=S)Nc2ccc(Cl)c(Cl)c2)c1	-12	-2	0	11	1
N=C1C(c2nc3ccccc3[nH]2)=C(O)CN1c1ccc(F)cc1	-30*	-17	-1	2	14
Nc1ccccc1C(=O)/C=C/c1ccc2c(c1)OCO2	-35*	-4	-1	0	4
C[C@H](NC(=O)c1nc[nH]c1C(=O)N[C@H](C)c1ccccc1)C(=O)OCc1ccccc1	-33*	-8	0	18	5
Cc1ccc(C(=O)c2sc(Nc3ccc(F)cc3)nc2N)c(C)c1	29	2	-1	14	-2
CCC(C(=O)Nc1cc(-c2nc3cccnc3s2)ccc1C)c1ccccc1 (stereo unspecified)	35	3	0	0	8
CN1CCN(C(=O)CCN2C(=O)/C(=C\c3ccccc3F)SC2=S)CC1	51	10	0	96*	0
CN(C)c1ccc(C(=O)/C=C/c2ccc(Br)cc2)cc1	-33*	-4	0	5	-5
CNS(=O)(=O)c1cn(CC(=O)Nc2ccc(C)cc2C)cc1S(=O)(=O)NC	-2	-3	-1	13	2
COc1cc(SC)ccc1C(=O)Nc1nccs1	-1	-1	0	1	-3
COc1ccc([C@]23Cc4cc(OC)c(OC)cc4C(O2)c2c(cc(-c4ccccc4)oc2=O)O3)cc1	-13	-2	0	0	-8
COc1ccc(C(=O)NC2CC2)cc1OC1CCN(Cc2cc(C)c(C)cc2C)CC1	-86*	-16	0	1	12
COc1ccc(NC(=O)Cn2cc(S(=O)(=O)Cc3ccccc3)c3ccccc32)c(OC)c1	-32*	-2	-1	0	0
SMILES	D1 antagonist	D1 potentiator	TRHR agonist	D1 agonist	TRHR enhancer
CC(=O)Nc1cccc(C(=O)/C=C/c2ccc(/C=C/C(=O)c3cccc(NC(C)=O)c3)cc2)c1	-8	-7	1	1	-3
Cc1n[nH]c(=O)c2c1nnn2Cc1ccccc1Cl	-51*	-7	0	0	-25
CC(C)NC(=O)NC(=O)COC(=O)/C=C/c1ccc2c(c1)OCO2	-30*	-1	0	1	9
COC(=O)CCN(C(=O)C1CCN(S(=O)(=O)c2c(C)noc2/C=C/c2ccccc2F)CC1)c1ccccc1	-4	-1	0	9	3
CCCCN(CC)C(=O)C1CCC(CNS(=O)(=O)c2cccc3nsnc23)CC1 (stereo unspecified)	-31*!	-4	-1	7	-6
CCC(=O)N1CCc2cc(Br)cc(S(=O)(=O)N3CCN(c4ccc(C(C)=O)cc4)CC3)c21	-1	1	0	-3	23
COC(=O)c1cc(=O)n(Cc2ccco2)c(=Nc2ccc(F)cc2)s1	-35*	-2	-2	0	3
COC(=O)Cc1ccc(NC(=S)N2CCC(Cc3ccccc3)CC2)cc1	-32*	-7	0	1	-3
Cc1cccc(Cn2c(N3CCN(C)CC3)nc3c2c(=O)n(C)c(=O)n3C)c1	10	-1	-2	3	7
COc1ccc2oc(=O)cc(CN3CCN(c4ccccc4F)CC3)c2c1	-9	1	-1	0	-2
O=C(c1cccc(S(=O)(=O)N2CCOCC2)c1)N(CCO)Cc1ccccc1	-33*	-7	0	0	-5
COc1ccc(C2C=C(c3ccc(Cl)c(Cl)c3)Nc3ncnn32)cc1 (stereo unspecified)	5	-3	8	48*	4
COCCCn1c(Cc2csc(Nc3ccccc3)n2)nnc1SCC(N)=O	-36*	-1	0	1	-3
O=C(Cn1nc(C(=O)O)c2ccccc2c1=O)Nc1cc(Cl)ccc1-n1cncn1	-26	-7	-1	0	37*
N=c1oc2cc(O)ccc2cc1C(=O)Nc1nc2ccccc2s1	7	-10	3	6	2
O=C(O)c1cccc(NC(=O)c2ccccc2NC(=O)c2ccccc2F)c1	1	-4	1	6	13
COc1ccc(C(=O)NC(=S)N(C)C2CCCCC2)cc1	-46*	-3	0	0	2
Cc1ccc(S(=O)(=O)N(Cc2nc(-c3cccc(C)c3)no2)C2CCCCC2)cc1	6	-2	2	9	4
Cc1cc(C)c(/C=C(\C#N)C(N)=S)c(C)c1	8	-1	1	17	-14
CC1=Nc2ccccc2/C1=C/c1sc(=N)n(-c2nccs2)c1O	-8	-4	16	58*	-1
CCC(=O)N1CCc2cc(CNS(=O)(=O)c3ccc(NC(=O)CC(C)C)cc3)ccc21	-8	-1	0	7	-2
